In PubChem BioAssay (EPA / NIEHS):
Results filed as inconclusive are left out. Calls of active or inactive are those of the source. How the source made its calls, unless noted: active means hit-call score of the fitted dose curve at least 0.9, where 1 is the maximum; inactive means score below 0.9.

Key:
[1] = ATG_M_61_CIS: Attagene CIS-FACTORIAL HepG2 Assay for M61 Transcription Factor (Internal Marker) (AID 2282937); conditions: HepG2 Attagene CIS-FACTORIAL M61 internal marker reporter; actives raise or lower the signal
In short: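 Cells were transfected with reporter units under cis-regulatory promoters, treated with chemicals for 24 h, then lysed for RNA. Reporter transcripts were quantified by RT-PCR and capillary electrophoresis, and activity was fitted bidirectionally against DMSO.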

[2] = ATG_Ets_CIS: Attagene CIS-FACTORIAL HepG2 Assay for human Erythroblast Transformation Specific (ETS) (AID 2282941); conditions: HepG2 ETS cis-reporter transcription, actives raise or lower the signal
In short: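 RT-PCR/capillary electrophoresis fluorescence read-out of reporter mRNA; HepG2 transient multi-reporter transfection; 24 h compound exposure; gain or loss of signal fitted bidirectionally relative to DMSO.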

[3] = target: Hepatocyte nuclear factor 3-beta (Homo sapiens) (UniProt Q9Y261); test: ATG_FoxA2_CIS: Attagene CIS-FACTORIAL HepG2 Assay for human Forkhead box A2 (FOXA2) (AID 2282942); conditions: HepG2 cis-reporter transcription factor activity, 24 h; actives raise or lower the signal
Chain of Hepatocyte nuclear factor 3-beta (Homo sapiens) (Q9Y261 whole entry, looked up): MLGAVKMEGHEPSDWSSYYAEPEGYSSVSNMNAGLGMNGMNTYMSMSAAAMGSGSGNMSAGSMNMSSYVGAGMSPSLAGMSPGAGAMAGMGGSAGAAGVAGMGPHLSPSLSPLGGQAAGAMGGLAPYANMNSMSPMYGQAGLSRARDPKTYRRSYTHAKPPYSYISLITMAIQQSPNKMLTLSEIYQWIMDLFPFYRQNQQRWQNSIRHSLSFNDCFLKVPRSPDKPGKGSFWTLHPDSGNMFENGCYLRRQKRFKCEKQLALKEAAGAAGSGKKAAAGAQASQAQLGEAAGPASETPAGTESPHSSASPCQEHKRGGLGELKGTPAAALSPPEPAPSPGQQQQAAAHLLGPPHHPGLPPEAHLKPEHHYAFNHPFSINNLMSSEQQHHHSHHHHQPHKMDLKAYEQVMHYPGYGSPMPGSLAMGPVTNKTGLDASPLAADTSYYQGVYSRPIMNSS
In short: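 Endogenous transcription factor activity was read in HepG2 cells carrying transiently transfected cis-promoter reporter units. After 24 h dosing, reporter mRNA was quantified by RT-PCR and capillary electrophoresis, and values fitted bidirectionally versus DMSO.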

[4] = ATG_GRE_CIS: Attagene CIS-FACTORIAL HepG2 Assay for human Glucocorticoid Response Elements (GRE) (AID 2282947); conditions: HepG2 GRE cis-reporter, Attagene multiplex mRNA; actives raise or lower the signal
In short: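 Fluorescence intensity of reporter-specific cDNA fragments, separated by capillary electrophoresis, provides the signal. Constructs carry cis-regulating promoters in transiently transfected HepG2 liver cells; 24 h incubation; fitting is bidirectional against DMSO.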

[5] = target: Hepatocyte nuclear factor 6 (Homo sapiens) (UniProt Q9UBC0); test: ATG_HNF6_CIS: Attagene CIS-FACTORIAL HepG2 Assay for human Hepatocyte Nuclear Factor 6 (HNF6) (AID 2282952); conditions: HepG2 Attagene cis-factorial HNF6 reporter transcription; actives raise or lower the signal
Chain of Hepatocyte nuclear factor 6 (Homo sapiens) (Q9UBC0 whole entry, looked up, the tested form may be a part): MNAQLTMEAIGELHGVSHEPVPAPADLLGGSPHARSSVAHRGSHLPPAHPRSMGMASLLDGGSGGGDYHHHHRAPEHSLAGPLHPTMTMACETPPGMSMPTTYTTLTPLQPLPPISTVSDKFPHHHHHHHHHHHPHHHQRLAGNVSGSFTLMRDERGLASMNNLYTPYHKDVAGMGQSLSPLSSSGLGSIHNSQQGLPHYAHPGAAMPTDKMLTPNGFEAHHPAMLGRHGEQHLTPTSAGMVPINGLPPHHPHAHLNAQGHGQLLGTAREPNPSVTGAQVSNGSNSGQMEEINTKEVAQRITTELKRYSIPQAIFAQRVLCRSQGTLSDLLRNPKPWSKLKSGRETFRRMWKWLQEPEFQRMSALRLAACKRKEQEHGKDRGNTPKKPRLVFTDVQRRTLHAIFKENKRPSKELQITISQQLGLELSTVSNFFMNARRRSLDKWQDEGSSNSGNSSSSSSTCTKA
In short: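 Using cis-element reporters in HepG2 liver cells, the assay tracks endogenous factor-driven transcription 24 h post-dosing. Signal comes from 6-FAM-labelled, HpaI-digested RT-PCR fragments, with gain or loss scored against DMSO.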

[6] = target: Heat shock factor protein 1 (Homo sapiens) (UniProt Q00613); test: ATG_HSE_CIS: Attagene CIS-FACTORIAL HepG2 Assay for human Heat Shock Transcription Factor 1 (HSE) (AID 2282953); conditions: HepG2 HSE cis-reporter, Attagene RNA transcription; actives raise or lower the signal
Chain of Heat shock factor protein 1 (Homo sapiens) (Q00613 whole entry, looked up, the tested form may be a part): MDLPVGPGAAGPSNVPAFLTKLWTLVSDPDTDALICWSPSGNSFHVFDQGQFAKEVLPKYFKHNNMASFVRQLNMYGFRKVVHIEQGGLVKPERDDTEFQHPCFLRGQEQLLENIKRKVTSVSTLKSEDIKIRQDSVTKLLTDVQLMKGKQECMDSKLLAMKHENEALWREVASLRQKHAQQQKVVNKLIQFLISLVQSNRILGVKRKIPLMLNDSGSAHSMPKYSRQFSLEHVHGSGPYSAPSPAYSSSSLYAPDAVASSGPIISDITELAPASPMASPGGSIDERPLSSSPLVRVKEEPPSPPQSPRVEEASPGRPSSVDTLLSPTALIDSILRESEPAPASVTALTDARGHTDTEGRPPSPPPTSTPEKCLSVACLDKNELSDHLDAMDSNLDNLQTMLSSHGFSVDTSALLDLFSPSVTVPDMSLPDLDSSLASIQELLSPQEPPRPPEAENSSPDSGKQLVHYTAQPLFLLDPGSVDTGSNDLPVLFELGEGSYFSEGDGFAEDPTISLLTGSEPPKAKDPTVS
In short: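 Endogenous transcription factor activity captured via cis-promoter reporter units transfected into HepG2; treatment lasted 24 h. Fluorescence intensity of reporter fragments analysed with bidirectional curve fitting, DMSO baseline.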

[7] = ATG_PXRE_CIS: Attagene CIS-FACTORIAL HepG2 Assay for human Pregnane X Receptor Element (PXRE) (AID 2282957); conditions: HepG2 Attagene CIS-FACTORIAL PXRE reporter, mRNA; actives raise or lower the signal
In short: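 Using HepG2 transfected with multiple reporter transcription units, endogenous factor-driven transcription was scored as reporter mRNA after 24 h exposure.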

[8] = ATG_SREBP_CIS: Attagene CIS-FACTORIAL HepG2 Assay for human Sterol Regulatory Element Binding (SREBP) (AID 2282962); conditions: HepG2 Attagene cis-factorial SREBP reporter, mRNA; actives raise or lower the signal
In short: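 Readout: fluorescent reporter-transcript peaks resolved by capillary electrophoresis after RT-PCR. Cells were human HepG2 carrying transfected cis-promoter reporter constructs, dosed for 24 h. Gain or loss of signal was fitted against DMSO controls.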

[9] = target: Nuclear respiratory factor 1 (Homo sapiens) (UniProt Q16656); test: ATG_NRF1_CIS: Attagene CIS-FACTORIAL HepG2 Assay for human Nuclear Respiratory Factor 1 (NRF1) Orphan Gene (AID 2282987); conditions: HepG2 NRF1 cis-element reporter, Attagene multiplex; actives raise or lower the signal
Chain of Nuclear respiratory factor 1 (Homo sapiens) (Q16656 whole entry, looked up, the tested form may be a part): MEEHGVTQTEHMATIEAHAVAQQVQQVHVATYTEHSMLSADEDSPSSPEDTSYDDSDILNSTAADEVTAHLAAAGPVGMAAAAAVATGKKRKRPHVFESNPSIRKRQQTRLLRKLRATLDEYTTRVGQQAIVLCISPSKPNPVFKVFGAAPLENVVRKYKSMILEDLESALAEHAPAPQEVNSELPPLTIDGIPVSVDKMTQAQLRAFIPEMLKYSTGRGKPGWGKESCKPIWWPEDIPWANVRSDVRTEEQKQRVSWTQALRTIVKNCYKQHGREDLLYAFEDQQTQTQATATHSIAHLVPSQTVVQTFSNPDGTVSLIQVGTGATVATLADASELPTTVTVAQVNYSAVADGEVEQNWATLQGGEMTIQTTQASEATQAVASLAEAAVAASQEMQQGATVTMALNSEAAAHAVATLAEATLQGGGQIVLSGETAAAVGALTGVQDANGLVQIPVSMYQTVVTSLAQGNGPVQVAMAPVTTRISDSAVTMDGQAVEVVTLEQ
In short: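 Fluorescence intensity of labelled reporter cDNA fragments, resolved by capillary electrophoresis, served as readout for NRF1 cis-element activity. Transiently transfected HepG2 cells were dosed for 24 hours; activity in either direction was fitted against DMSO negative control.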

[10] = target: Cellular tumor antigen p53 (Homo sapiens) (UniProt P04637); test: ATG_p53_CIS: Attagene CIS-FACTORIAL HepG2 Assay for human p53 Transcription Factor (AID 2282994); conditions: HepG2 p53 cis-element reporter, Attagene mRNA; actives raise or lower the signal
Chain of Cellular tumor antigen p53 (Homo sapiens) (P04637 whole entry, looked up): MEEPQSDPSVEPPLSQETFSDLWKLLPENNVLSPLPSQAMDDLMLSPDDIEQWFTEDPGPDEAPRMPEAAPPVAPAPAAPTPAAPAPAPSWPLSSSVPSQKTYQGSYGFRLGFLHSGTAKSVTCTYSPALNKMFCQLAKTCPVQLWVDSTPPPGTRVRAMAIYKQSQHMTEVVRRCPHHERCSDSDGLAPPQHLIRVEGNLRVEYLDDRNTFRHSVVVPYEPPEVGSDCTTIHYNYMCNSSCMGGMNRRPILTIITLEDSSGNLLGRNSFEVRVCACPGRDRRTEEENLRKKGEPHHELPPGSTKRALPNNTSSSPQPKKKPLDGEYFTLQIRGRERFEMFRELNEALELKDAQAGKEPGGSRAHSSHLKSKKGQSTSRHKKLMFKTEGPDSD
In short: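 Read-out: reporter mRNA by RT-PCR plus capillary electrophoresis with fluorescence detection. Human HepG2 liver cells carried transfected multi-reporter cis-element constructs, dosed 24 h. Gain or loss of signal fitted bidirectionally against DMSO control.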

[11] = TOX21_p53_BLA_p2_viability: Viability Assessment in the Tox21 HCT-116 p53 Agonism Beta-lactamase Assay, Phase 2 (AID 2283591; active means hit-call score of the fitted dose curve at least 0.9, where 1 is the maximum;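 further: compound exposure lasted 16 h at 37 °C; actives lower the ATP signal meaning cytotoxicity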)
In short: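 HCT116 p53-bla cells, 4000/well, dosed after 5 h plating (217-fold dilution of DMSO stocks) and incubated 16 h at 37C. Viability taken as cellular ATP by CellTiter-Glo luminescence after 30 min RT; signal loss marks cytotoxicity.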

[12] = target: Cellular tumor antigen p53 (Homo sapiens) (UniProt P04637); test: TOX21_p53_BLA_p2_ratio: Tox21 HCT-116 p53 Agonism Beta-lactamase Assay, Ratio, Phase 2 (AID 2283592; active means hit-call score of the fitted dose curve at least 0.9, where 1 is the maximum)
In short: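 Plated HCT116 p53-bla cells (4000/well) received compound after 5 h, then 16 h at 37C/5% CO2. CCF4-AM added, 2 h RT. Ratio of 460 to 530 nm emission taken as the p53 reporter signal.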

[13] = TOX21_p53_BLA_p3_viability: Viability Assessment in the Tox21 HCT-116 p53 Agonism Beta-lactamase Assay, Phase 3 (AID 2283593; active means hit-call score of the fitted dose curve at least 0.9, where 1 is the maximum;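 further: cells exposed to compound for 16 h before reading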)
In short: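 HCT116 cells, 4000/well, dosed 5 h after plating by pin transfer (217-fold dilution from DMSO stock) and incubated 16 h at 37C, 5% CO2. Viability read as ATP luminescence with CellTiter-Glo after 30 min at room temperature.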

[14] = target: Cellular tumor antigen p53 (Homo sapiens) (UniProt P04637); test: TOX21_p53_BLA_p3_ratio: Tox21 HCT-116 p53 Agonism Beta-lactamase Assay, Ratio, Phase 3 (AID 2283596; active means hit-call score of the fitted dose curve at least 0.9, where 1 is the maximum)
In short: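 Cells were seeded at 4000/well, rested 5 h at 37C, then dosed with DMSO compound solutions (217-fold dilution) for 16 h. CCF4-AM substrate was loaded for 2 h at room temperature, and the 460/530 nm emission ratio was fitted for gain of signal versus DMSO.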

[15] = TOX21_p53_BLA_p4_viability: Viability Assessment in the Tox21 HCT-116 p53 Agonism Beta-lactamase Assay, Phase 4 (AID 2283597; active means hit-call score of the fitted dose curve at least 0.9, where 1 is the maximum;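 further: hits lower the luminescence signal meaning cytotoxicity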)
In short: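 Readout: ATP luminescence (CellTiter-Glo), measured 30 min after reagent addition at RT. The reagent followed a 2 h CCF4-AM incubation, and the cells had been exposed to compound for 16 h at 37C.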

[16] = target: Cellular tumor antigen p53 (Homo sapiens) (UniProt P04637); test: TOX21_p53_BLA_p5_ratio: Tox21 HCT-116 p53 Agonism Beta-lactamase Assay, Ratio, Phase 5 (AID 2283599; active means hit-call score of the fitted dose curve at least 0.9, where 1 is the maximum)
In short: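 HCT-116 p53-bla cells (4000/well) plated 5 h, dosed with compound (217-fold DMSO dilution) for 16 h at 37 C; CCF4-AM substrate 2 h at room temperature. Activity is the 460/530 nm emission ratio (405 nm excitation), fitted in gain-of-signal direction versus DMSO.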

[17] = TOX21_p53_BLA_p5_viability: Viability Assessment in the Tox21 HCT-116 p53 Agonism Beta-lactamase Assay, Phase 5 (AID 2283600; active means hit-call score of the fitted dose curve at least 0.9, where 1 is the maximum)
In short: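 Workflow: seed 4000 cells per well, wait 5 h, add compounds (DMSO, 217-fold dilution), incubate 16 h, load CCF4-AM 2 h, add CellTiter-Glo, read luminescence after 30 min.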

[18] = target: Cellular tumor antigen p53 (Homo sapiens) (UniProt P04637); test: TOX21_p53_BLA_p4_ratio: Tox21 HCT-116 p53 Agonism Beta-lactamase Assay, Ratio, Phase 4 (AID 2283601; active means hit-call score of the fitted dose curve at least 0.9, where 1 is the maximum)
In short: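 HCT-116 p53 beta-lactamase reporter cells (4000/well) preincubated 5 h, then compound (217-fold dilution of DMSO stock) for 16 h at 37C. CCF4-AM substrate added 2 h at room temperature; 460/530 nm emission ratio fitted upward versus DMSO.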

[19] = ATG_ISRE_CIS: Attagene CIS-FACTORIAL HepG2 Assay for human Interferon Regulatory Factor 1 (IRF1) binding to an Interferon-Stimulated Response Element (ISRE) (AID 2282948); conditions: HepG2 ISRE cis-reporter (Attagene), mRNA transcription readout; actives raise or lower the signal
In short: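 Read-out: fluorescent RT-PCR products resolved by capillary electrophoresis, reporting endogenous transcription factor activity via ISRE-driven reporter mRNA in transfected HepG2 cells dosed for 24 h; gain or loss fitted relative to DMSO.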

[20] = target: Transcription factor Sp1 (Homo sapiens) (UniProt P08047); test: ATG_Sp1_CIS: Attagene CIS-FACTORIAL HepG2 Assay for human Specificity Protein 1 (Sp1) (AID 2282961); conditions: HepG2 Sp1 cis-reporter transcription, actives raise or lower the signal
Chain of Transcription factor Sp1 (Homo sapiens) (P08047 whole entry, looked up): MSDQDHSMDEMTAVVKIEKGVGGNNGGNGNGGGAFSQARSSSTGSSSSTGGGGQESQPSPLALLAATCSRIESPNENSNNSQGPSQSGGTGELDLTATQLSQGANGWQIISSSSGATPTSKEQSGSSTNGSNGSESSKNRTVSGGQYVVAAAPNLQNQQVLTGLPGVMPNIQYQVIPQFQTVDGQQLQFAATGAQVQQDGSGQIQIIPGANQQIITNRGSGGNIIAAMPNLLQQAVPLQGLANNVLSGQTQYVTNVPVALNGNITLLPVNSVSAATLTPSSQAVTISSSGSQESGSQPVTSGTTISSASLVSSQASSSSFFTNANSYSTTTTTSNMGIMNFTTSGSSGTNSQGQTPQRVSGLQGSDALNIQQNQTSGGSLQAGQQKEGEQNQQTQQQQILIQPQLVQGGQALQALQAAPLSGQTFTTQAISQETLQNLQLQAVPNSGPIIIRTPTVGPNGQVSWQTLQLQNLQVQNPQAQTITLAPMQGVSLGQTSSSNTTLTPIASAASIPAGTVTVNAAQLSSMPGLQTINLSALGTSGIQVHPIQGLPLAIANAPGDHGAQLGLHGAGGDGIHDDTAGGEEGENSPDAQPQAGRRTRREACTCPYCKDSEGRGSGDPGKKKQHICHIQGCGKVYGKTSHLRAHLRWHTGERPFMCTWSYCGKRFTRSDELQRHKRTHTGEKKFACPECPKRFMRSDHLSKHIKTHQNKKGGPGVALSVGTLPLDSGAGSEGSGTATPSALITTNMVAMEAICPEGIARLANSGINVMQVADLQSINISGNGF
In short: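 Endogenous Sp1 activity was gauged in human liver HepG2 cells bearing transfected reporter units under a cis-regulating promoter. After 24 h dosing, reporter mRNA was quantified by RT-PCR with capillary electrophoresis, and activity fitted bidirectionally versus DMSO.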

## O=C1NC(=O)C2CC=CCC12 (stereo not given)
[1]
  outcome: inactive
[2]
  outcome: inactive
[3]
  outcome: inactive
[4]
  outcome: inactive
[5]
  outcome: inactive
[6]
  outcome: inactive
[7]
  outcome: inactive
[8]
  outcome: inactive
[9]
  outcome: inactive
[10]
  outcome: inactive
[11]
  outcome: inactive
[12]
  outcome: inactive
[13]
  outcome: inactive
[14]
  outcome: inactive
[15]
  outcome: inactive
[16]
  outcome: inactive
[17]
  outcome: inactive
[18]
  outcome: inactive

## CCCCCCCCCCCCCCCCCC[N+](C)(C)C
[1]
  outcome: inactive
[3]
  AC50: 45.4 µM (active)
[4]
  outcome: inactive
[19]
  outcome: inactive
[5]
  AC50: 42.2 µM (active)
[6]
  AC50: 43.9 µM (active)
[7]
  outcome: inactive
[20]
  outcome: inactive
[8]
  AC50: 6.46 µM (active)
[9]
  AC50: 16.8 µM (active)
[10]
  outcome: inactive
[11]
  AC50: 46.2 µM (active)
[12]
  AC50: 73.2 µM (active)
[13]
  AC50: 46.2 µM (active)
[14]
  AC50: 72.7 µM (active)
[15]
  AC50: 65.7 µM (active)
[16]
  AC50: 75 µM (active)
[17]
  AC50: 62.8 µM (active)
[18]
  AC50: 75.3 µM (active)

## COc1ccc2ccccc2c1
[1]
  outcome: inactive
[2]
  outcome: inactive
[3]
  outcome: inactive
[4]
  outcome: inactive
[19]
  outcome: inactive
[6]
  outcome: inactive
[7]
  outcome: inactive
[20]
  outcome: inactive
[10]
  outcome: inactive

## CC1(O)CSC(C)(O)CS1 (stereo not given)
[11]
  outcome: inactive
[12]
  outcome: inactive
[13]
  outcome: inactive
[14]
  outcome: inactive
[16]
  outcome: inactive
[17]
  outcome: inactive
[18]
  outcome: inactive

## CC(C)C1OCCN1CCOC(=O)NCCCCCCNC(=O)OCCN1CCOC1C(C)C (stereo not given)
[11]
  outcome: inactive
[12]
  outcome: inactive
[13]
  outcome: inactive
[15]
  outcome: inactive
[16]
  outcome: inactive
[17]
  outcome: inactive
[18]
  outcome: inactive
